D1 PAM: Potentiators of Human D1 Dopamine Receptor: qHTS. D(1A) dopamine receptor (Homo sapiens), P21728. AID 504651, 2011. HEK293 TREx D1 cells, calcium flux, dopamine EC20 potentiation. potentiation, % at 10 µM. 360,000 compounds, 0.036% hits; in the data active = potentiation above about 30%
D1 ag: Allosteric Agonists of the Human D1 Dopamine Receptor: qHTS | HEK293 T-REx D1 cells, calcium flux, agonist mode | activation, % at 2 µM | 360,000 compounds, 1% hits; in the data active = activation above about 30%
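Inducible HEK293 T-REx D1 cells, force-coupled to calcium signalling, were plated at 4000 cells/well with tetracycline and held overnight at 30 C. After no-wash calcium dye loading, compound-evoked calcium rise over 180 s flagged agonists.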
DRD3 agonist: qHTS of D3 Dopamine Receptor Agonist: qHTS | D(3) dopamine receptor (Homo sapiens), P35462 | D3R DiscoveRx beta-arrestin cells, luminescence, 90 min | max activation, % | 410,000 compounds, 0.58% hits | AID 652048, 2013; in the data active = max activation above about 30%
Target sequence (P35462 whole entry, looked up): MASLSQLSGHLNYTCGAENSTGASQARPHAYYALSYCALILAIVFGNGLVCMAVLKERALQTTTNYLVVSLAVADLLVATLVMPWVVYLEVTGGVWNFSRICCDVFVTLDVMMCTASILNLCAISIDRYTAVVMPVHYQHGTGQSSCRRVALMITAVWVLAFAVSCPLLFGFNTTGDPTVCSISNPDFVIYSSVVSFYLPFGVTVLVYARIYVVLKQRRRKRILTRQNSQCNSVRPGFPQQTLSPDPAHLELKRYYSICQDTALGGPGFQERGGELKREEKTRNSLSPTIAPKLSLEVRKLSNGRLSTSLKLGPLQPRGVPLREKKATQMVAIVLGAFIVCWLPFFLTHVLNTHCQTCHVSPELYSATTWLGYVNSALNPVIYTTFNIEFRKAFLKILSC
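Cells at 1500/well, incubated overnight, then treated with pinned compounds (dopamine as control) for 90 min at 37 degrees C. DiscoveRx reagent added for 30 - 60 minutes at room temperature; luminescence read.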
D3 antag: qHTS of D3 Dopamine Receptor Antagonist: qHTS | D(3) dopamine receptor (Homo sapiens), P35462 | 360,000 compounds, 2.5% hits | max response, negative = inhibition, % | AID 652054, 2013 | D3R cells, DiscoveRx beta-arrestin luminescence, antagonist mode; hits give low values; in the data active = max response below about -50%; inconclusive = no clear call, values can overlap the other calls
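Cells plated overnight at 1500 cells/well, then exposed to library compounds with dopamine controls for 90 minutes at 37 degrees C. DiscoveRx reagent added for 30–60 minutes at room temperature; luminescence read, quantitative HTS format.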
D1 antagonist: Antagonist of Human D 1 Dopamine Receptor: qHTS | HEK293 TREx D1 cells, calcium flux, dopamine EC80; hits give low values | activity change, negative = inhibition, % at 10 µM | AID 504652, 2011 | 360,000 compounds, 3.2% hits | D(1A) dopamine receptor (Homo sapiens), P21728; in the data active = activity change below about -30%
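Inducible Hek293 Trex D1 cells (tetracycline, overnight, 30 C). Calcium dye 30–90 min RT. Antagonist mode: EC80 dopamine added after 180 s compound read.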
Chronic BCR inh: qHTS Assay to Find Inhibitors of Chronic Active B-Cell Receptor Signaling; Potency, µM (highest dose often 46.1 µM), actives largely listed as inhibitors; ABC-DLBCL IkBa-CBG/CBR reporter, luminescence ratio, 4 h; 340,000 compounds, 0.05% hits; active = well fitted inhibition curve with a large enough effect in the signal ratio, with a control signal flat, not every such curve was filed as active; inconclusive = small, poorly fitted or top-dose-only effect, or effect the other way, or a change in a side signal; the % refers to the signal ratio
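TMD8 human ABC-DLBCL cells with doxycycline-inducible IκBα–green luciferase fusion and unfused red luciferase, in 0.5% FBS medium; compounds up to 46 uM, 4 h at 37C. Green/red luminescence ratio, filter-overlap corrected, fitted to concentration-response curves.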
Large screens that a line does not name were inactive; ! = a repeat was not active. An excerpt weighted towards active compounds, which were near 6% of everything screened.

COc1ccccc1N1CCN(CC(O)COc2cc(C)cc(C)c2)CC1 (stereo not given)	none (no result: D3 antag, Chronic BCR inh)
COc1ccc(CCC(=O)NC2CC(=O)N(c3ccc(OC)cc3)C2)cc1 (stereo not given)	none (no result: D3 antag, D1 antagonist)
COc1ccc(NC(=O)C2=CC=CN3CCS(=O)(=O)N=C23)c(OC)c1	none (no result: D1 PAM, D1 ag, D1 antagonist)
O=C(c1cccc(Cl)c1)N1CCN(c2ccc3c(c2)C2CC3CCN2C(=O)OCc2ccccc2)CC1 (stereo not given)	none (no result: D1 PAM, D1 ag, D1 antagonist, Chronic BCR inh)
O=C(c1ccccc1)N1CCN(C(=O)c2ccc3c(c2)OCCO3)CC1	D1 antagonist -39
CCCCCCCCN1C(=O)[C@H](CC(=O)NCc2ccc(OC)c(OC)c2)C[C@@]2(C(=O)OC)CC(C)(C)CC=C12	none (no result: D1 PAM, D1 ag, D1 antagonist, Chronic BCR inh)
O=C(CN1CCN(S(=O)(=O)c2ccc(Cl)cc2)CC1)Nc1ccc2c(c1)OCO2	Chronic BCR inh inconclusive (no result: D1 PAM, D1 ag, D1 antagonist)
OC(COC(c1ccccc1)c1ccccc1)CN1CCN(c2ccccn2)CC1 (stereo not given)	DRD3 agonist 55.6
COc1ccc(C2C(C#N)=C3NC(=O)c4c(sc5c4CCCCC5)N3C3=C2C(=O)CC(C)(C)C3)cc1 (stereo not given)	D3 antag -87
c1cncc(-c2nn3c(Cn4nnc5ccccc54)nnc3s2)c1	DRD3 agonist 51
COc1ccc2c(CN3CCN(c4ccccc4OC)CC3)cc(=O)oc2c1	D3 antag inconclusive (no result: D1 PAM, D1 ag, D1 antagonist, Chronic BCR inh)
CCOc1ccccc1NC(=O)C1CCN(S(=O)(=O)c2cc(Br)cc3c2N(C(C)=O)CC3)CC1	none (no result: D3 antag, Chronic BCR inh)
Cc1ccc(CN(Cc2ccco2)C(=O)c2oc3ccc(C)cc3c2C)cc1	D1 ag 37.0 (no result: D3 antag, Chronic BCR inh)
FC(F)(F)c1cccc(-c2nnn3c2nc(NC2CCCCC2)c2ccccc23)c1	none (no result: D3 antag, Chronic BCR inh)
COc1ccc(C)cc1NC(=O)COC(=O)Cc1ccc(-c2ccccc2)cc1	D1 antagonist -35.8, Chronic BCR inh inconclusive
CC(=O)Nc1ccc(N(CC(=O)NC2CCCC2)C(=O)CCC(=O)Nc2cc(C)on2)cc1	none
CCCCCCSc1cc(-c2nc3cnccn3c2NCc2ccccc2)ccc1OC	DRD3 agonist 51
O=C(NC1CC2CCCC(C1)N2Cc1ccccc1)c1cccc(Cl)c1 (stereo not given)	D3 antag -76
O=C(CCNS(=O)(=O)c1ccc2c(c1)CCN2C(=O)C1CC1)N1CCN(c2ccc(F)cc2)CC1	D1 antagonist -37.0 (no result: D3 antag, Chronic BCR inh)
Cc1ccc(C)c(CN2CCC(CNC(=O)Nc3ccc(Br)cc3F)CC2)c1	none
Cc1c(NC(=O)C23CC4CC(CC(C)(C4)C2)C3)c(=O)n(-c2ccccc2)n1C	Chronic BCR inh inconclusive
O=C(Nc1ccccc1)N(Cc1c[nH]c2ccccc12)C1CCCCCC1	none (no result: D3 antag, Chronic BCR inh)
CCC(C)NC(=O)Cn1c(=O)n(Cc2ccc(C(=O)NCCCOC)cc2)c(=O)c2ccccc21 (stereo not given)	none (no result: D3 antag, Chronic BCR inh)
CCOc1ccccc1OCCCC(=O)Nc1cc(S(=O)(=O)N2CCCCC2)ccc1C	none (no result: D1 PAM, D1 ag, D1 antagonist, Chronic BCR inh)
COCCCNCCCOc1ccc(C(C)(C)c2ccccc2)cc1	none
Cc1ccc(S(=O)(=O)N2Cc3ccccc3CC2C(N)=O)cc1 (stereo not given)	none (no result: D1 PAM, D1 ag, D1 antagonist, Chronic BCR inh)
CN(CCC#N)C(=O)COC(=O)c1nn(-c2ccccc2)c(=O)c2ccccc12	D3 antag -58
C(=C\c1ccccc1)/CN1CCN(C(c2ccnc3ccccc23)c2nnnn2-c2ccc3c(c2)OCCO3)CC1 (stereo not given)	none (no result: D1 PAM, D1 ag, D1 antagonist, Chronic BCR inh)
COCCNc1ncnc2c1ncn2[C@H]1CN(Cc2ccc(-c3ccccc3)cc2)C[C@@H](CO)O1	none (no result: D1 PAM, D1 ag, D1 antagonist, Chronic BCR inh)
O=C(N1CCN(Cc2ccccc2)CC1)C12CC3CC(CC(C3)C1)C2	D3 antag -65.1
O=C(NNc1ncc(C(F)(F)F)cc1Cl)c1c(Cl)cccc1Cl	D3 antag -70.2, Chronic BCR inh inconclusive
O=C(Cn1c(=O)c2cccn2c2cccnc21)NCCCN1CCN(c2ccc(F)cc2)CC1	D3 antag -118
CC(C)(C)OC(=O)N1CCC2(CC1)Oc1ccc(F)cc1C(=O)C21CC(c2cccnc2)=NO1 (stereo not given)	D1 antagonist -91
COc1ccc(CCC(=O)N2c3ccccc3N=C(c3ccc(C(F)(F)F)cc3)C2C(=O)NC(C)C)cc1 (stereo not given)	DRD3 agonist 86 (no result: D1 PAM, D1 ag, D1 antagonist, Chronic BCR inh)
CC(=O)N(/N=C/c1ccc([N+](=O)[O-])o1)c1nc2ccccc2c(=O)n1-c1ccccc1	D3 antag -54, Chronic BCR inh inconclusive
O=C(Nc1ccccc1)c1[nH]ncc1[N+](=O)[O-]	D3 antag -63.1
CCOC(=O)Cn1c(=S)[nH]c2c(oc3ccc(Cl)cc32)c1=O	D3 antag -68, Chronic BCR inh inconclusive
Cc1ccc(S(=O)(=O)NC(=O)C2CCCCC2)cc1	D1 antagonist -36
COC(=O)[C@H](C(C)C)N(Cc1ccccc1)S(=O)(=O)CCN1CCN(c2ccccc2)CC1	D3 antag inconclusive (no result: D1 PAM, D1 ag, D1 antagonist)
CCc1ccccc1S(=O)(=O)Cc1ccc(C(=O)NCCc2ccc(Cl)cc2)o1	none (no result: D3 antag, Chronic BCR inh)
Cc1ccccc1Nc1c(-c2cccs2)nc2cccc(C)n12	none (no result: D3 antag, Chronic BCR inh)
COc1ccc(F)cc1CN1CCN(CC(=O)Nc2ccccc2C(=O)NC2CC2)CC1	D1 antagonist -37
O=C(Nc1nc2n(n1)C(c1ccccc1)C=C(c1ccccc1)N2)c1ccccc1 (stereo not given)	none (no result: D3 antag, Chronic BCR inh)
COc1ccc(/C=C/c2nc(C#N)c(N3CCC(C)CC3)o2)cc1OC	none (no result: D3 antag, Chronic BCR inh)
CSC1=C(C#N)C(c2ccccc2Cl)C2=C(N1)c1ccccc1C2=O (stereo not given)	D1 antagonist -42
COc1ccc(-c2nn(C)c3sc(C(=O)N4CCN(c5cccc(C)c5C)CC4)cc23)cc1OC	none (no result: D3 antag, Chronic BCR inh)
CCOC(=O)C1CCCN(CCC(=O)Nc2ccc(OC)cc2OC)C1 (stereo not given)	none (no result: D3 antag, Chronic BCR inh)
O=C(c1cccnc1)N1CCN(Cc2ccccc2Br)CC1	D3 antag -60
Cc1ccc(C)c(/C=C/C(=O)c2ccccc(=O)c2O)c1	D3 antag -51, Chronic BCR inh inconclusive
O=c1[nH]c(Cc2ccccc2Cl)nc2ccccc12	none
CC(=O)c1ccc(NC(=O)c2sc(-n3nc(C)c(Cc4ccc5c(c4)OCO5)c3C)nc2C)cc1	none (no result: D3 antag, Chronic BCR inh)
O=C(CNC(=O)c1ccc(Cl)cc1)OCc1cc(=O)n2nc(C3CC3)sc2n1	none (no result: D3 antag, Chronic BCR inh)
O=C(NCC1CC1)c1cccc2c(-c3ccc(F)c(F)c3)coc12	none (no result: D1 PAM, D1 ag, D1 antagonist, Chronic BCR inh)
CCCn1c(/C=C/c2ccccc2)nc2ccccc21	DRD3 agonist 31!, D1 antagonist -35!
C=CCc1ccc(OCCOCCN(C)C)c(OC)c1	D3 antag -71
COc1c(/C=N/Nc2ccc([N+](=O)[O-])cc2[N+](=O)[O-])c(C)nn1-c1ccccc1	D1 antagonist -33
O=C(Cn1cnc2ccccc21)N/N=C/c1ccc([N+](=O)[O-])cc1	none
